For experiment [1], the system named is TRPC4 beta (transient receptor potential cation channel C4), mouse. Briefly: activators of mouse TRPC4 channel, confirmation, cell-based, Fluo4 calcium, HEK293 TRPC4beta/mu-opioid, duplicates, 10 µM (AID 2426;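 active means fluorescence ratio normalized to control raised more than 50% in primary screen plus both repeat runs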). To be noted: Fluo4 calcium fluorescence, at 10 µM; stronger effect = higher value.
The test system of experiment [2] is transient receptor potential cation channel C4 beta (TRPC4), mouse. Briefly: activators of mouse TRPC4 channel, confirmation, cell-based, second round, Fluo4, HEK293 TRPC4beta/mu-opioid, 1 µM (AID 2461;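 active means primary screen active and over 50% activation in each of two duplicate runs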). To be noted: Fluo4 calcium fluorescence, at 1 µM; stronger effect = higher value.
Experiment [3] relates to TRPC4 (transient receptor potential cation channel C4 beta), mouse. In words: positive allosteric modulators of mouse TRPC4, confirmation, cell-based, second round, Fluo-4, HEK293 TRPC4beta/mu-opioid, 1 µM (AID 2554;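 active means primary screen hit whose fluorescence ratio, in both repeats, exceeds the weak agonist control mean by 3 SD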). To be noted: DAMGO EC20, Fluo-4 calcium flux, at 1 µM; stronger effect = higher value. For orientation: Calcium flux is commonly read through the fluorescence of an indicator in the cells.

Experiment [4] relates to TRPC4 beta (transient receptor potential cation channel C4), mouse. In words: positive allosteric modulators of mouse TRPC4, confirmation, cell-based, Fluo-4, HEK293 TRPC4beta/mu-opioid (AID 2555;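 active means primary screen hit whose calcium fluorescence ratio, in both repeats, exceeds the weak agonist control mean by 3 SD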). The following applies: DAMGO EC20, Fluo-4 calcium flux, at 10 µM; stronger effect = higher value.
The target of experiment [5] is Short transient receptor potential channel 4 (Mus musculus) (UniProt Q9QUQ5). Briefly: inhibitors of mouse TRPC4 channel, confirmation, cell-based, Fluo4, HEK293 TRPC4beta/mu-opioid (AID 2636;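 active means calcium signal cut by more than 3 SD below the full-agonist control yet still positive, in both repeats and the earlier primary screen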). To be noted: DAMGO, Fluo4 calcium flux, at 10 µM; stronger effect = higher value.
Short transient receptor potential channel 4 (Mus musculus), sequence (Q9QUQ5 whole entry, looked up): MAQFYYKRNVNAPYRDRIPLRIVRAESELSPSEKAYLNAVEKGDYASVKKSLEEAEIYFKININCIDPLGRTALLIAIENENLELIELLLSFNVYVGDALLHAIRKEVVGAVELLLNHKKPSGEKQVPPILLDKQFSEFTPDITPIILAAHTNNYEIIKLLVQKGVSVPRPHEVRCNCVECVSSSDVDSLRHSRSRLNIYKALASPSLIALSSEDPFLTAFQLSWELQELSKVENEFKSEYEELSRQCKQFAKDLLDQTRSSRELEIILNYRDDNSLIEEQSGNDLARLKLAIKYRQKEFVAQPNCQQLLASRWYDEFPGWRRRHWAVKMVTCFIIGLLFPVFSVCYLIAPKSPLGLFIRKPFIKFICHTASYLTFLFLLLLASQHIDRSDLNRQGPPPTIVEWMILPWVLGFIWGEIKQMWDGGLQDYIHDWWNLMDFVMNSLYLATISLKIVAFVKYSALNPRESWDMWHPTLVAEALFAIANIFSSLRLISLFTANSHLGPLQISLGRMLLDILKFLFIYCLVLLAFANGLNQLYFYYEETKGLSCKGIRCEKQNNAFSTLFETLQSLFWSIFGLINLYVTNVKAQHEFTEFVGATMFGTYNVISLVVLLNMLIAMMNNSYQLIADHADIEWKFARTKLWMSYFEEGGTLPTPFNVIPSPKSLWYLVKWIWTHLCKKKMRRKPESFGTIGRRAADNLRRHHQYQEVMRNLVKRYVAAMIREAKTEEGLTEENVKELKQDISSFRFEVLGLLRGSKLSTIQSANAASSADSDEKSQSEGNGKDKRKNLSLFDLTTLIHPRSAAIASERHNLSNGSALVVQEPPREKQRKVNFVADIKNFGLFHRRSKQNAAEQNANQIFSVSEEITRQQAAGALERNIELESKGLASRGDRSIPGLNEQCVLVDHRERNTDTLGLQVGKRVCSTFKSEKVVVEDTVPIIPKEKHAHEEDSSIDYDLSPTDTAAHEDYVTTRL
Experiment [6] shares this target. Briefly: inhibitors of mouse TRPC4 channel, confirmation, cell-based, second round, Fluo4, HEK293 TRPC4beta/mu-opioid, 1 µM (AID 2637;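 active means calcium signal ratio cut to more than 3 SD under the fully stimulated control mean yet still positive, in both repeats and the primary screen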;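 on inhibition: percent of integrated ratio relative to wells lacking test compound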). To be noted: Fluo4 calcium flux, DAMGO, at 1 µM; stronger effect = higher value.
Experiment [7] has the same target. In words: mouse TRPC4 channel activators, dose response, cell-based, HEK293 TRPC4/mu-opioid, Fluo-4 calcium (AID 434937;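 active means primary screen activator hit with a dose response curve and TRPC4 channel activation at any tested dose; inactive means no activation, no dose response, or not a primary hit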).
For experiment [8] the target is unchanged. In words: TRPC4 positive allosteric modulators, dose response, cell-based, HEK293 TRPC4/mu-opioid, Fluo-4 calcium, EC20 DAMGO (AID 434941;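 active means earlier screen potentiator hit that boosts the TRPC4 ion channel at some dose, with a dose response; inactive means no potentiation, no dose response, or not a prior hit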;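 further: calcium entry triggered by an EC20 dose of DAMGO at the co-expressed mu-opioid receptor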).
Experiment [9] addresses Short transient receptor potential channel 6 (Mus musculus) (UniProt Q61143). In words: inhibition of mouse TRPC6 channel, confirmation, selectivity assay for TRPC4 inhibitor project, cell-based, HEK293, membrane potential dye, duplicate (AID 434948;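 active means active in primary screen and both duplicates, each dropping signal beyond three positive-control SD with fluorescence still positive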). To be noted: HEK293 TRPC6, membrane potential dye fluorescence, at 10 µM, stimulated with maximal-effect acetylcholine; stronger effect = higher value.

Experiment [10] shares this target. Briefly: activation of mouse TRPC6 channel, confirmation, selectivity assay for TRPC4 activator project, cell-based, HEK293, membrane potential dye, duplicate (AID 434950;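 active means membrane potential signal rise above negative control mean plus 3 SD in both duplicates, also active in the earlier TRPC4 screen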). To be noted: HEK293 TRPC6, membrane potential fluorescence, at 10 µM; stronger effect = higher value.
The target is the same in experiment [11]. Briefly: TRPC6 potentiation by TRPC4 potentiator hits, confirmation, selectivity assay for TRPC4 potentiator project, HEK293 cells, membrane potential dye, duplicate (AID 434952). The following applies: HEK293 TRPC6, membrane potential dye fluorescence, at 10 µM, maximal acetylcholine added after compound; stronger effect = higher value.
Experiment [12] concerns the target Short transient receptor potential channel 4 (Mus musculus) (UniProt Q9QUQ5). In words: calcium flux activators in TRPC4/5HT1a cells, counter-screen for TRPC4 activator project, cell-based, second counter screen, HEK293 TRPC4/5HT1a, Fluo-4 (AID 434977;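 active means calcium signal rise above buffer-control mean plus 5 SD in both duplicates, and also a hit in the primary screen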). To be noted: Fluo-4 calcium flux, at 10 µM; stronger effect = higher value.
Experiment [13] can be described thus: calcium flux inhibitors in TRPC4/5HT1a cells, confirmation, counter-screen for TRPC4 inhibitor project, cell-based, second counter screen, HEK293 TRPC4/5HT1a, Fluo-4 (AID 434978;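 active means primary screen active whose calcium signal fell more than 3 SD beyond the full-serotonin control mean in both duplicate plates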;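 on outcome: serotonin given first at submaximal then at maximal dose after compound preincubation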). The following applies: Fluo-4 calcium flux, at 10 µM, serotonin added to trigger calcium flux; stronger effect = higher value.
Experiment [14] has as its system TRPC4 (mouse), co-expressed with 5HT1a in HEK293. Briefly: calcium flux potentiators in TRPC4/5HT1a cells, confirmation, counter-screen for TRPC4 potentiator project, cell-based, second counter screen, HEK293 TRPC4/5HT1a, Fluo-4 (AID 434979;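 active means signal rise over 3 SD above mean of control wells given weak agonist, in both repeats and first screen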). To be noted: Fluo-4 calcium flux, at 10 µM, serotonin added at its EC20 dose; stronger effect = higher value.
A short description of experiment [15]: calcium flux activation in mu-opioid HEK293 cells, confirmation, counter-screen for TRPC4 activator project, cell-based, HEK293 mu-opioid receptor line (AID 449723;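 active means hit in primary screen, with calcium signal over 5 SD above buffer well mean in both duplicates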;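 further: counter screen cells carry the mu-opioid receptor alone and lack TRPC4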). To be noted: Fluo-4 calcium fluorescence, at 10 µM; stronger effect = higher value.
The nature of experiment [16]: calcium flux enhancement in mu-opioid HEK293 cells, confirmation, counter-screen for TRPC4 allosteric potentiator project, cell-based, HEK293 mu-opioid receptor line (AID 449724;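 active means calcium signal rise more than 3 SD above the low-dose agonist control mean, in both duplicate plates and the primary screen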;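 further: HEK293 cells carrying mu-opioid receptor only with no TRPC4 channel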). The following applies: Fluo-4 calcium flux, at 10 µM, compound added before EC20 DAMGO stimulus; stronger effect = higher value.

For part of these data: Potency and affinity values are given separately. Active and inactive are the calls of the source.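 How the source made its calls, unless noted: active means compound raising the membrane signal above positive-control mean plus 3 SD in both repeats, and a primary screen hit; inactive means the rest.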

Short transient receptor potential channel 6 (Mus musculus), sequence (Q61143 whole entry, looked up): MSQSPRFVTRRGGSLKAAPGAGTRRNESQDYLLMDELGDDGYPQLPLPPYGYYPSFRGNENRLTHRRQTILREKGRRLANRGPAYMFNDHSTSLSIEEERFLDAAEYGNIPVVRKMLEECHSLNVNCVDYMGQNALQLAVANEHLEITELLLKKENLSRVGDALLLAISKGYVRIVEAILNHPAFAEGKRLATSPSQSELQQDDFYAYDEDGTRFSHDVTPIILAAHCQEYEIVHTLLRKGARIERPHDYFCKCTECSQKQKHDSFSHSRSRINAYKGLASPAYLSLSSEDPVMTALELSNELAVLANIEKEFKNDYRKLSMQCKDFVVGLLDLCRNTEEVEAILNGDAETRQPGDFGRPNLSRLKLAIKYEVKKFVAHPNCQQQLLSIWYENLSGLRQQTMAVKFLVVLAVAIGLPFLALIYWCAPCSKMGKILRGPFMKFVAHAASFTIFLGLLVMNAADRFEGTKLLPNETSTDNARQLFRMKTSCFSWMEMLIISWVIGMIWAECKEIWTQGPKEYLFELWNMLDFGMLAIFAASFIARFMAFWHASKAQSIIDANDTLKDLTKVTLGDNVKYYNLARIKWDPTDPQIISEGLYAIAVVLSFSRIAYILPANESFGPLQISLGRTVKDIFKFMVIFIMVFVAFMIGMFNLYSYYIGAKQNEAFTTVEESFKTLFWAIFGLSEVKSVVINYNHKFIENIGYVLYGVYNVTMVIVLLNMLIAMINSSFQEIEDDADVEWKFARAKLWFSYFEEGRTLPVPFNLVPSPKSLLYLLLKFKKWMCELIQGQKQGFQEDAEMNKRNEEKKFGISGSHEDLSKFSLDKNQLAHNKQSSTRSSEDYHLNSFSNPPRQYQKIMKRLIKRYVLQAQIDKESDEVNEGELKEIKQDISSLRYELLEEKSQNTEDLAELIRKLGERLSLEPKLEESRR

As usually defined, the inhibition is the share of the control response that was lost under treatment. Consider `Cc1ccc(NC(=S)N(CCCN(C)C)Cc2cc3cc4c(cc3[nH]c2=O)OCO4)c(C)c1`, for which the outcome in [1], in [2], in experiment [3], in experiment [4], in [7] and in experiment [8] was inactive. The result in [9], in [10], in experiment [11], in [12], in experiment [14] and in experiment [15] was inactive. The result in experiment [16] was inactive. The inhibition in [5] is 96% (active); in [6] it was 70% (active); in experiment [13] it was 14.4% (active).

Take `CCCCc1nc2ccccc2c(N)c1CCC` (tested in a mixture with another compound): the outcome in experiment [1], in [2], in experiment [3], in experiment [4], in [7] and in [8] was inactive. Further, the result in experiment [10], in experiment [11], in [12], in experiment [14], in experiment [15] and in experiment [16] was inactive. Further, the inhibition in [5] was 96% (active); in [6], 69% (active); in experiment [9], 18% (active); in experiment [13] it was 32.6% (active).

As for `CCOC(=O)C(C)Sc1nc2c(c(=O)[nH]c(=O)n2C)n1Cc1ccc(Cl)cc1` (stereo not given), the result in experiment [1], in experiment [2], in experiment [3], in experiment [4], in [7] and in experiment [8] was inactive. The result in [9], in experiment [10], in experiment [11], in experiment [12], in experiment [14] and in experiment [15] was inactive. The result in experiment [16] was inactive. For the same molecule, the results for the inhibition in experiment [5], in experiment [6] and in experiment [13] were 93% (active), 68% (active) and 19.9% (active), respectively.

For the molecule `Cc1nc2scc(-c3ccccc3)c2c(=O)n1N=C1C=CC(=O)C=C1`, the outcome in experiment [1], in experiment [2], in experiment [3], in experiment [4], in [6] and in experiment [7] was inactive. Further, the outcome in experiment [8], in experiment [9], in [10], in [11], in [12] and in experiment [14] was inactive. Further, the result in [15] and in experiment [16] was inactive. Moreover, the inhibition in [5] is 69% (active); in experiment [13] it was 21% (active).

Turning to `CC1(c2ccccc2)CC(C)(C)N(C(=O)C2CCCO2)c2ccccc21` (stereo not given), the outcome in [1], in experiment [2], in experiment [3], in experiment [4], in experiment [6] and in experiment [7] was inactive. Besides, the result in experiment [8], in experiment [9], in experiment [10], in [11], in experiment [12] and in [14] was inactive. Moreover, the outcome in experiment [15] and in [16] was inactive. Besides, the values for the inhibition in experiment [5] and in experiment [13] were 90% (active) and 38.3% (active), respectively.

Regarding `Cc1cc(Cl)c2oc(C(=O)N(C)Cc3nccn3C)c(C)c2c1`, the result in experiment [1], in experiment [2], in experiment [3], in experiment [4], in [6] and in [7] was inactive. Moreover, the result in experiment [8], in experiment [9], in experiment [10], in experiment [11], in experiment [12] and in [13] was inactive. In addition, the outcome in [14], in experiment [15] and in experiment [16] was inactive. Also, the inhibition in experiment [5] was 84% (active).

For the molecule `Cc1ccc(Nc2cc(C)nc3c(C)cccc23)cc1`, the outcome in [1], in [2], in experiment [3], in experiment [4], in experiment [5] and in [7] was inactive. The outcome in experiment [8], in experiment [10], in [11], in [12], in [14] and in experiment [15] was inactive. For the same molecule, the outcome in experiment [16] was inactive. For the same molecule, the figures for the inhibition in experiment [6], in experiment [9] and in experiment [13] were 54% (active), 22% (active) and 35.3% (active), respectively.

Turning to `Cc1cccc(N(Cc2ccccc2)C(=O)CSC(C)C(=O)Nc2cc(C)on2)c1` (stereo not given), the result in [1], in [2], in experiment [3], in experiment [4], in [6] and in experiment [7] was inactive. Further, the outcome in experiment [8], in experiment [9], in experiment [10], in experiment [11], in experiment [12] and in [14] was inactive. Further, the result in [15] and in [16] was inactive. For the same molecule, the inhibition was 91% (active) in experiment [5] and 31.4% (active) in experiment [13].

For `Cc1cc([N+](=O)[O-])ccc1NCc1ccco1`, the outcome in experiment [1], in experiment [2], in [3], in experiment [4], in [6] and in [7] was inactive. Moreover, the outcome in experiment [8], in experiment [9], in [10], in [11], in experiment [12] and in experiment [14] was inactive. For the same molecule, the outcome in experiment [15] and in experiment [16] was inactive. The inhibition is 92% (active) in experiment [5] and 14.5% (active) in experiment [13].

For `COc1cccc(C(=O)C2CCCN(Cc3cccn3-c3ccccn3)C2)c1` (stereo not given), the outcome in experiment [1], in [2], in experiment [3], in [4], in [6] and in experiment [7] was inactive. In addition, the result in [8], in [10], in experiment [11], in [12], in experiment [14] and in [15] was inactive. Besides, the result in experiment [16] was inactive. Also, the inhibition is 44% (active) in [5], 38% (active) in experiment [9] and 35.6% (active) in [13].

With `CCCOc1ccc(Br)cc1/C=N/O`, the outcome in experiment [1], in experiment [2], in experiment [3], in experiment [4], in [5] and in [7] was inactive. In addition, the result in [8], in [9], in experiment [10], in experiment [11], in [12] and in experiment [13] was inactive. Also, the result in [14], in experiment [15] and in [16] was inactive. Further, the inhibition in experiment [6] is 54% (active).

Consider `CCC(C)NC(C(=O)Nc1ccc(Cl)c([N+](=O)[O-])c1)c1ccccc1` (stereo not given), for which the outcome in [1], in experiment [2], in experiment [3], in experiment [4], in [6] and in [7] was inactive. Moreover, the result in experiment [8], in experiment [9], in experiment [10], in experiment [11], in experiment [12] and in experiment [13] was inactive. In addition, the outcome in [14], in experiment [15] and in experiment [16] was inactive. Besides, the inhibition in [5] was 73% (active).

For `CCCCN(CCCC)/C(N)=N/c1nc(C)cc(C)n1`, the outcome in experiment [1], in experiment [2], in experiment [3], in experiment [4], in [5] and in experiment [6] was inactive. For the same molecule, the outcome in experiment [7], in experiment [8], in [9], in experiment [10], in [11] and in [12] was inactive. Moreover, the result in experiment [14], in [15] and in [16] was inactive. Besides, the inhibition in experiment [13] is 35.1% (active).

Consider `COc1ccc(C(Nc2ccccn2)c2c(NC(=O)c3ccco3)sc(C)c2C)cc1OC` (stereo not given), for which the outcome in [1], in experiment [2], in [3], in experiment [4], in experiment [7] and in experiment [8] was inactive. Moreover, the result in [9], in experiment [10], in [11], in experiment [12], in experiment [13] and in [14] was inactive. The outcome in experiment [15] and in experiment [16] was inactive. Also, the results for the inhibition in experiment [5] and in [6] were 78% (active) and 38% (active), respectively.

On to `CCOC(=O)CSc1nc2c(sc(=S)n2-c2ccccc2OC)c(=O)n1-c1ccccc1OC`, for which the result in [1], in experiment [2], in [3], in [4], in [7] and in experiment [8] was inactive. Also, the molecule was called inactive in [9], in [10], in experiment [11], in [12], in [14] and in [15]. Also, the result in experiment [16] was inactive. Also, the inhibition in experiment [5] is 71% (active); in experiment [6], 38% (active); in [13], 31.3% (active).

Values taken from PubChem BioAssay.
